According to PubChem BioAssay (Tox21):
Inconclusive results are not listed. Unmarked numbers belong to inactive results. Calls of active or inactive are those of the source. Calls come from the whole dose curve; as a rule, active = well fitted activation curve with a large enough effect in the repeat runs; inconclusive = weak or mixed curves, or effect the other way; inactive = no such curve, though single readings can be large or run the other way.

Assay: qHTS assay to identify small molecule agonists of the estrogen related receptor signaling pathway with the pleiotropic PPARgamma coactivator (PGC) from Tox21 10K library (AID 1224842); note: nearly all actives have a fitted effect of over 15% in size
Conditions: PGC/ERR reporter cell line, luciferase ONE-Glo, 18 h; series mostly up to 92.4 µM; activation: at the top concentration
Excerpt: National Center for Advancing Translational Sciences [NCATS] NIH Chemical Genomics Center [NCGC] U.S. Environmental Protection Agency [EPA] National Institutes of Environmental Health Sciences [NIEHS] National Toxicology Program [NTP] Assay overview: Estrogen related receptors (ERRs), the first orphan nuclear receptors discovered, play an important role in the control of cellular energy metabolism. ERRs are required for high-energy production in response to the environmental challenges. The pleiotropic PPARgamma coactivator (PGC) is a major partner of ERR and a key regulator in energy homeostasis. Together they have been implicated in the etiology of metabolic disorders such as Type 2 diabetes and metabolic syndrome. ERR-alpha was also identified as an adverse marker for breast cancer progression; ERR-alpha-positive tumors have a poor prognosis. To screen and to identify environmental compounds that perturb the PGC/ERR signaling pathways could provide valuable information for potential therapeutic or preventive measures in the treatment of metabolic disease. For identifying PGC/ERR agonists, PGC/ERR cell line (provided by NTP) has been used to screen Tox21 10K library.
Assay Protocol Summary: The PGC/ERR cells were dispensed at 2,000 cells/5 ul/well in 1536-well white plates using a Multidrop dispenser. After the assay plates were incubated at a 37 C/5% CO2 incubator for 6 hours, 23 nL of compounds dissolved in DMSO, positive and negative controls or DMSO only was transferred to the assay plate by a pin tool. The plates were incubated at 37 C for 18 hours. 4 ul/well of One-Glo reagent was added into the assay plates using a Flying Reagent Dispenser. After 30-minute incubation at room temperature, the luminescence intensity in the plates was measured using a ViewLux plate reader.
% is set by controls: 0 for no effect and ±100 for the full control effect; potency is the fitted concentration of half-maximal effect.

| Compound | activation | Potency |
| --- | --- | --- |
| Brc1c2ccccc2c(Br)c2ccccc12 | 2.94% [at 8.39 µM] | – |
| CC(=O)[O][Al] | -0.716% | – |
| CCOc1ccc(N)c([N+](=O)[O-])c1 | -1.33% | – |
| COc1ccc(C(=O)c2ccc(OC)cc2O)c(O)c1 | – | 4.89 µM (active) |
| OC(C#CCN1CCCC1)(c1ccccc1)c1ccccc1 | -0.849% [at 42.5 µM] | – |
| CCCCCCc1ccc(-c2ccc(C#N)cc2)cc1 | 3.47% | – |
| CCCCCCCCCCCCCCCCCCOS(=O)(=O)O | -13.1% | – |
| C=CCOc1ccccc1OCC(O)CNC(C)C (stereo not given) | 0.362% [at 42.5 µM] | – |
| COC(C)OC | 0.914% | – |
| COc1cc2nc(N(C)CCCNC(=O)C3CCCO3)nc(N)c2cc1OC (stereo not given) | -15.6% [at 42.5 µM] | – |
| C[C@@H]1C[C@H]2O[C@@]3(O[C@@H]2C(C)(C)O)[C@H](O)[C@@]2(C)[C@@H]4CC[C@H]5C(C)(C)[C@@H](O[C@@H]6OC[C@@H](O)[C@H](O)[C@H]6O)CC[C@@]56C[C@@]46CC[C@]2(C)[C@@H]13 | 0.388% [at 42.5 µM] | – |
| CN1C[C@H]2c3ccccc3Oc3ccc(Cl)cc3[C@@H]2C1 | 4.36% [at 42.5 µM] | – |
| NCCCN1CCOCC1 | 1.72% | – |
| N=c1ccn2c(n1)O[C@H]1[C@H](O)[C@@H](CO)O[C@H]12 | 2.97% | – |
| CCOC(=O)Cc1cccc2ccccc12 | 3.9% | – |
| CCC(C)(C)CC | -2.55% | – |
| O=C1CCC(=O)O1 | 1.97% | – |
| CO[C@@H]1[C@H](OC(=O)/C=C/C=C/C=C/C=C/C(=O)O)CC[C@]2(CO2)[C@H]1[C@@]1(C)O[C@@H]1CC=C(C)C | -6.17% | – |
| COCCCN1CCC(NC(=O)c2cc(Cl)c(N)c3c2OCC3)CC1 | 3.08% [at 42.5 µM] | – |
| CCOC(=O)NCCOc1ccc(Oc2ccccc2)cc1 | -10.3% | – |

| Compound | activation | Potency |
| --- | --- | --- |
| CCc1cc(C2=C(C(=O)O)N(c3ccccc3C(F)(F)F)S(=O)(=O)c3ccccc32)cc2c1OCO2 | -21.2% | – |
| NC(N)=NCCC[C@H](N)C(=O)O | -1.51% [at 8.39 µM] | – |
| CC(C)(O)c1ccc(CNC(=O)c2cccnc2Oc2ccc(F)cc2)cc1 | -20.1% | – |
| COc1cc2c(cc1OC)C(C(C(=O)N(CCc1ccc(OC)c(OC)c1OC)CCc1ccc(OC)c(OC)c1OC)c1ccccc1)=NCC2 (stereo not given) | -16.4% [at 42.5 µM] | – |
| CCCCC/C=C\C/C=C\CCCCCCCC(=O)NC(C)c1ccccc1 (stereo not given) | -13.8% [at 42.5 µM] | – |
| OC[C@H]1O[C@@H](OCCc2ccc(O)cc2)[C@H](O)[C@@H](O)[C@@H]1O | -2.15% [at 42.5 µM] | – |
| Cn1c(=O)cc(Oc2ccc(F)cc2F)c2cnc(NCC(C)(C)O)nc21 | -17.1% | – |
| O=C(Nc1ccccc1)c1ccccc1O | -14.6% | – |
| C=C1C(=C/C=C2\CCC[C@]3(C)[C@@H]([C@H](C)/C=C/[C@@H](O)C4CC4)CC[C@@H]23)C[C@@H](O)C[C@@H]1O | -26.1% [at 42.5 µM] | – |
| CN(C)CCCN1c2ccccc2Sc2ccccc21 | 10.4% [at 42.5 µM] | – |
| CCN(CC)c1ccc(C(=C2C=CC(=[N+](CC)CC)C=C2)c2cc(S(=O)(=O)O)ccc2S(=O)(=O)[O-])cc1 | -23.9% [at 42.5 µM] | – |
| O=C(Nc1ccc(S(=O)(=O)N2CCOCC2)cc1)c1cc(Cl)ccc1NS(=O)(=O)c1ccc(Cl)s1 | -3.35% [at 42.5 µM] | – |
| CCC(=O)O[C@]1(C(=O)CCl)[C@@H](C)C[C@H]2[C@@H]3CCC4=CC(=O)C=C[C@]4(C)[C@@]3(F)[C@@H](O)C[C@@]21C | -1.16% [at 42.5 µM] | – |
| CC(C)CC(=O)C1C(=O)c2ccccc2C1=O | -23.3% | – |
| CCCCCCCCCCCCN1CCCCCC1=O | -6.76% | – |
| ClCCOCCOCCCl | 1.13% | – |
| O=C(O)c1nc(Cl)c(Cl)c(Cl)c1Cl | -7.3% | – |
| CC(COCCO)OCCO (stereo not given) | 1.01% | – |
| CC(C)OC(=O)C(C)N(C(=O)c1ccccc1)c1ccc(F)c(Cl)c1 (stereo not given) | -21.1% | – |
| O=C(c1ccc(F)cc1)C1CCN(CCn2c(=S)[nH]c3ccccc3c2=O)CC1 | -22.3% [at 42.5 µM] | – |
